# Several values for one entry are separate records, joined by “and”; a condition that tells them apart may be missing. Equal entries are not always repeated. Compounds without any hit were thinned out: in the full panel of roughly 83,000, 20% have a hit.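 Cell lines were cultured in 96-well plates, exposed to a single compound concentration, and assessed for percent growth 48 hours later.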 Activity calls are given as the source filed them. The calls were made as follows: active = growth percent below 10; inactive = the rest.
# Tested on: SNB-75 CNS
# Assay: NCI-60 one-dose screen, 48 h (100 = growth as untreated, 0 = no growth, -100 = all killed)
# Details: 10 µM unless noted
row,Structure (SMILES),growth
1,CC(=O)OC(C)C(=O)NCC(C)O (centres undefined),93.2% (inactive)
2,Nc1cc(N)c(N)cc1N,56.6% (inactive)
3,c1ccc(CNCCNCc2ccccc2)cc1,86.7% (inactive)
4,CC(=O)NCC(=O)c1ccc([N+](=O)[O-])cc1,99.1% (inactive)
5,O=C(O)CCCl,97.9% (inactive)
6,Oc1ccc(Cc2ccccc2Cl)c(O)c1,80.5% (inactive)
7,COc1ccc(Nc2ccc3ccccc3c2)cc1,64.3% (inactive)
8,Cc1cc(-c2ccc(N=Nc3ccc4c(S(=O)(=O)O)cc(S(=O)(=O)O)c(N)c4c3O)c(C)c2)ccc1N=Nc1ccc2c(S(=O)(=O)O)cc(S(=O)(=O)O)c(N)c2c1O,112% (inactive)
9,CC1=C/C(O)CC(=O)Cc2nc(co2)C(=O)N2CCC=C2C(=O)OC(C(C)C)C(C)/C=C\C(=O)NC/C=C\1 (centres undefined),80.8% (inactive)
10,Cl,96.9% (inactive)
11,CCCCOC(=O)/C=C\C(=O)NC(N)=O,95.9% (inactive)
12,Cn1cnc([N+](=O)[O-])c1Sc1ncn[nH]1,85.6% (inactive)
13,CCCCCCCCCCCCCCCCC(C(=O)O)C(O)(CC(=O)O)C(=O)O (centres undefined),98.8% (inactive) and -58.3% (active)
14,CCc1cc(C)cc(O)c1,98% (inactive)
15,c1ccc2c(c1)OC1OC2Oc2ccccc21,90% (inactive)
16,CC(C)NC(=O)N/C=C(\C#N)C(N)=O,83.2% (inactive)
17,O=[N+]([O-])c1cccc(SSc2cccc([N+](=O)[O-])c2)c1,102% (inactive)

row,Structure (SMILES),growth
1,CC(C)C(C)(C)c1ccc(O)cc1,97.8% (inactive)
2,ClCCOCCOc1ccc(C2CCCCC2)cc1,98.2% (inactive)
3,Cc1cc2ccccc2cn1,92.9% (inactive) and 83.1% (inactive)
4,N#CC(C#N)N=Nc1ccc(Cl)cc1,72% (inactive)
5,O=CN1CCCCC1,94.3% (inactive)
6,C/C(=C\c1ccccc1)c1ccccn1,89.1% (inactive)
7,OC1COC(OCc2ccccc2)C(O)C1O (centres undefined),90.5% (inactive)
8,COc1ccc(C(=O)CC(c2ccccc2)C(C#N)c2ccccc2)cc1 (centres undefined),83.8% (inactive)
9,NC1CCC(C(=O)O)CC1 (centres undefined),85.8% (inactive) and 82% (inactive)
10,Nc1ccc2c(O)cc(S(=O)(=O)O)cc2c1,99.7% (inactive)
11,CN1CNC(=O)NC1,94.8% (inactive) and 110% (inactive)
12,COc1ccc(N/C=C/C2=[N+](C)c3ccccc3C2(C)C)c(OC)c1,89.5% (inactive)
13,N#CC(C#N)N=Nc1cc(Cl)ccc1Cl,74.8% (inactive)
14,Nc1nc(N)c2[nH]cnc2n1,91.3% (inactive)
15,Cc1cc(-c2cc(C)c(O)c(C)c2)cc(C)c1O,65% (inactive)
16,Fc1ccc([I+]c2ccc(F)cc2)cc1,80% (inactive)
17,OCCN1CCCCCCC1,115% (inactive)
